Measurements taken from PubChem BioAssay (NCI).
The panel holds about 83,000 compounds, 20% with a hit somewhere; the sample as a whole holds those more often.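 Cell lines were cultured in 96-well plates, exposed to a single compound concentration, and assessed for percent growth 48 hours later.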 A number with no mark means an inactive call. Active and inactive are the calls of the source. How the source made its calls: active means growth percent below 10; inactive means the rest.

test system: MDA-MB-468 breast; assay: NCI-60 one-dose screen, 48 h (100 = growth as untreated, 0 = no growth, -100 = all killed); settings: 10 µM unless noted

Row | Structure (SMILES) | growth
1 | CCOC(=O)CSc1nc2sc3c(c2c(=O)n1-c1ccccc1)CCCCC3 | 122%
2 | Nc1ncc(-c2ccc(NS(=O)(=O)c3ccc(Cl)c(Cl)c3)cc2)[nH]1 | 90.1%
3 | CNc1ccc(Br)c2c1C(=O)c1ccccc1C2=O | 112%
4 | CC(=O)Oc1ccccc1C(=O)Nc1ccc(C(=O)/C=C/c2ccncc2)cc1 | 4.04% (active)
5 | NCCOCCOc1ccccc1 | 118%
6 | Oc1ccccc1/C=N/Nc1ccc2ccccc2n1 | 15.1%
